Reference: the supplement of paper PMC11577813, “Eurasian spruce bark beetle detects lanierone using a highly expressed specialist odorant receptor, present in several functional sensillum types” (BMC Biology, 2024)
± gives the standard deviation of the averaged measurements.

tested on: (4S)-cis-verbenol A-neuron OSN class; assay: net action potential response of A-neuron (blank-subtracted) (spikes/s (Hz)); higher = stronger excitation; settings: 10 µg on filter paper; neuron: A neuron (large spike amplitude)
Description: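 Single sensillum recordings from antennal olfactory sensilla of live adult Ips typographus. Each compound was 10 µg in paraffin oil on filter paper, delivered as a 0.5 s puff. Net response = spikes in the first 0.5 s of response minus the 0.5 s pre-stimulus count, doubled to give Hz, with blank response subtracted. Values are for the large-spike A-neuron class of each of seven sensillum types that co-house the lanierone B-neuron; N = 1-4 sensilla, averaged.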

Compound	net action potential response
CC(C)=CCC/C(C)=C/C=O [Citral (E/Z mix)]	0 ± 3.5
CC1=CCC2CC1C2(C)C (stereo not drawn) [(+)-α-Pinene]	-2 ± 7.2
OCCc1ccccc1 [2-Phenylethanol]	-2 ± 6.9
CCC(C)CO (racemic) [(±)-2-Methyl-1-butanol]	-1.33 ± 4.2
C[C@]12CCC[C@](C)(OC1)O2 (racemic) [(±)-Frontalin]	-2 ± 4
C=C1[C@@H]2CC[C@@H](C2)C1(C)C (racemic) [(±)-Camphene]	4 ± 3.5
COc1ccc(C)cc1 [4-Methyl anisole]	4.67 ± 4.6
CC(=O)OCCC(C)C [3-Methylbutyl acetate]	-4 ± 4
CCC/C=C\CO	1.33 ± 4.2
CC1=CCC(C(C)C)=CC1 [γ-Terpinene]	-5.33 ± 4.2
CC1=CC(C)(C)C=C(O)C1=O [Lanierone]	1.33 ± 5.8
CC/C=C/CCO	2.67 ± 7
CC(=O)c1ccccc1 [Acetophenone]	0.667 ± 1.1
COc1ccc(C)cc1OC [3,4-Dimethoxytoluene]	-2.67 ± 2.3
